Experimental data from ChEMBL document CHEMBL3988442, “University of Dundee, Small-Polar-MMV Screening Library” (2021).
For some assays here: Results with a measured potency or affinity are listed apart.

Experiments:
[1] = molecular target: T1, Methionyl-tRNA synthetase, putative (Leishmania donovani (strain BPK282A1)) (UniProt E9BF75); assay: Leishmania donovani Methionine tRNA synthetase (LdMetRS):v7. Dose response assay; assay type: functional; design: conc 80 nM, time 150 minutes
T1 sequence (whole entry): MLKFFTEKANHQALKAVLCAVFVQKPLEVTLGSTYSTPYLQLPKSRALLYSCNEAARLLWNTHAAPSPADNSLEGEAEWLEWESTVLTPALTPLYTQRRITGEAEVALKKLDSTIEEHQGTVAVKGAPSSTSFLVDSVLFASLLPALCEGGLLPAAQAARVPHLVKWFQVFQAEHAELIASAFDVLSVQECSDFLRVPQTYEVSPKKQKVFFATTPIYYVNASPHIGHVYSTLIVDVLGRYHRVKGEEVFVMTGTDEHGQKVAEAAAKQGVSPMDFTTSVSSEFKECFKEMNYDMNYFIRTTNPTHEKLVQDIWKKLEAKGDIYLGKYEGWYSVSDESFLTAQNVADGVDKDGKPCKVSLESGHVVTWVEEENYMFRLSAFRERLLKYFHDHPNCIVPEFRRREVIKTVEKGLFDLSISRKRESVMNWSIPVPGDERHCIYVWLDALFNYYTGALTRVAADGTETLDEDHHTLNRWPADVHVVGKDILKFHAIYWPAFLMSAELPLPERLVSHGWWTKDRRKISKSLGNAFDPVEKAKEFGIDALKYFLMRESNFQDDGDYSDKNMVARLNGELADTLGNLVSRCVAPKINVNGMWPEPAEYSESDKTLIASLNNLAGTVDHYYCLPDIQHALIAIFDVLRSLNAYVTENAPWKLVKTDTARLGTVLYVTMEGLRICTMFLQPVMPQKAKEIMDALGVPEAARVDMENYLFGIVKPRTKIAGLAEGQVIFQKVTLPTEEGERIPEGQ

[2] = molecular target: Protein translocase subunit SecA (Escherichia coli (strain K12)) (UniProt P10408); assay: Assay to Identify E. coli SecA ATPase Inhibitors; assay type: functional; design: scale not given: direction of the effect not stated beside the values; details: 30 µM
[3] = molecular target: T2, Ubiquitin-activating enzyme e1, putative (Leishmania donovani (strain BPK282A1)) (UniProt E9BSI1); assay: Leishmania donovani Ubiquitin Activating Enzyme (LdE1); assay type: functional; design: scale not given: direction of the effect not stated beside the values; details: 30 µM
T2 sequence (whole entry): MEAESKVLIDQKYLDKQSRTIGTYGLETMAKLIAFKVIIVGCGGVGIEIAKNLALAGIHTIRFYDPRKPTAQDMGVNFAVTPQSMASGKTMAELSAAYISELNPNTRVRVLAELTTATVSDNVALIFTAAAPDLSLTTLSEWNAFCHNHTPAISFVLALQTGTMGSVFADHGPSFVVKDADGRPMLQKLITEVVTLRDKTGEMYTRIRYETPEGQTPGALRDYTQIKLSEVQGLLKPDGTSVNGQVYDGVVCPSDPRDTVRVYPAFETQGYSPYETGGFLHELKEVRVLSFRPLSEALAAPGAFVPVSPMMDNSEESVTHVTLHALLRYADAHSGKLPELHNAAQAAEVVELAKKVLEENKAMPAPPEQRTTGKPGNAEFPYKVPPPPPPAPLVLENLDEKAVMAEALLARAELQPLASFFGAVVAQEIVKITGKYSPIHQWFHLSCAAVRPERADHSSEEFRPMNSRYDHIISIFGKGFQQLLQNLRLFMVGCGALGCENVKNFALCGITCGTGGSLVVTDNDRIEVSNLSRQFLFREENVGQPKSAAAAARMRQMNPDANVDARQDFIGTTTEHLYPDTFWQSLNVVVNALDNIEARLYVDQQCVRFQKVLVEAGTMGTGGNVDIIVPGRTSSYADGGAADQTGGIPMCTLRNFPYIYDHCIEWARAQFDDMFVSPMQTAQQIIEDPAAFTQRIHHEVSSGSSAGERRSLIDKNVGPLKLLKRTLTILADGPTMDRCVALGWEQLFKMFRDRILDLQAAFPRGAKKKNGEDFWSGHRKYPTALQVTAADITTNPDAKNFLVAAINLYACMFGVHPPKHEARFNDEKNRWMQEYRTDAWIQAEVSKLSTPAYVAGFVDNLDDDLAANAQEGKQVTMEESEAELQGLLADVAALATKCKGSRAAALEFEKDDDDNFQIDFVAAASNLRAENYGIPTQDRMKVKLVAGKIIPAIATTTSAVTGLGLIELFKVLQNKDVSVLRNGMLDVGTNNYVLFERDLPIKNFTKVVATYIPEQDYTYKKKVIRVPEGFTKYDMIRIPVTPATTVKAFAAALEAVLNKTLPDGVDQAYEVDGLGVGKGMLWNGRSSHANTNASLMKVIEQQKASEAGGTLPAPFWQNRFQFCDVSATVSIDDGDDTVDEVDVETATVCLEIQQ

[4] = molecular target: AMP-activated protein kinase, AMPK (Homo sapiens) (UniProt P54646+O43741+P54619+Q9UGJ0+Q9Y478+Q13131+Q9UGI9); assay: AMP-dependent Kinase enzyme assay. An in vitro enzyme assay that detects ADP turnover that is directly proportional to AMPK activity. This uses naive AMPK that is activated during the assay with MK-8722; assay type: functional; design: scale not given: direction of the effect not stated beside the values; details: 30 µM
[5] = molecular target: Sialic acid-binding Ig-like lectin 9 (Homo sapiens) (UniProt Q9Y336); assay: Hs-Siglec9 ALPHAscreen SOP 20170721; design: scale not given: direction of the effect not stated beside the values; details: 10 µM
Trypanosoma cruzi = assay: Trypanosoma cruzi phosphomannomutase and mannose-1-phosphate guanylyltransferase assay; assay type: functional; design: scale not given: direction of the effect not stated beside the values; details: 10 µM
[6] = molecular target: T3, Arginase-2, mitochondrial (Homo sapiens) (UniProt P78540); assay: in vitro enzyme assay to detect the production of urea directly proportional to the activity of Arginase II; assay type: functional; design: scale not given: in the data most compounds retested in dose-response had high values; details: 33.3 µM
T3 sequence (whole entry): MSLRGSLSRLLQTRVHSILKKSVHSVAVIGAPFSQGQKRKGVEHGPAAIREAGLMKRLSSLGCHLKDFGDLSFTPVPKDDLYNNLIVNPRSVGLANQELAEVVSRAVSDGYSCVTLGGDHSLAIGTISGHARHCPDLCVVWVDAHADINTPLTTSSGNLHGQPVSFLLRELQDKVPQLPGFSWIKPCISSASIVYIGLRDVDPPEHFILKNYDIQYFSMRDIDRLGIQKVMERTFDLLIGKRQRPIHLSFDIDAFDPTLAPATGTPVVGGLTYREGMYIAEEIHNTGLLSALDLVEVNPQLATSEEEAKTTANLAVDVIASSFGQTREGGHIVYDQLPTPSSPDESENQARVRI

[7] = molecular target: T4, Proteasome subunit beta (Trypanosoma cruzi) (UniProt O96673); assay: Trypanosoma cruzi proteasome chymotrypsin-like activity (TcProtChymo) assay.; assay type: functional; design: scale not given: in the data most compounds retested in dose-response had high values; details: 9.37 µM
T4 sequence (whole entry): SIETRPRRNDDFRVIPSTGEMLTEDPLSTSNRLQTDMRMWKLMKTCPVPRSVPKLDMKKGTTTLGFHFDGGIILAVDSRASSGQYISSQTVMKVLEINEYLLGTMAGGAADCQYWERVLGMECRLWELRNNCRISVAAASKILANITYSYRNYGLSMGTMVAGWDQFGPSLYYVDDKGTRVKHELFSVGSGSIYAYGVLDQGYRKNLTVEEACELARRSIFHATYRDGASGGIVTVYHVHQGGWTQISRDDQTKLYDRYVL

Homo sapiens = organism: Homo sapiens; assay: To identify inhibition of the IFN signalling (Jak-Stat) pathway via expression of an eGFP reporter gene under the control of an IFN-stimulated response element (ISRE) containing MxA promoter.; assay type: functional; design: scale not given: direction of the effect not stated beside the values; details: 30 µM
[8] = molecular target: T5, Tyrosyl-tRNA synthetase, putative (Trypanosoma cruzi (strain CL Brener)) (UniProt Q4DSP6); assay: Trypanosoma cruzi tyrosyl tRNA synthetase (TcYRS) _High Tyrosine SOP; assay type: functional; design: scale not given: in the data most compounds retested in dose-response had high values; details: 30 µM
T5 sequence (whole entry): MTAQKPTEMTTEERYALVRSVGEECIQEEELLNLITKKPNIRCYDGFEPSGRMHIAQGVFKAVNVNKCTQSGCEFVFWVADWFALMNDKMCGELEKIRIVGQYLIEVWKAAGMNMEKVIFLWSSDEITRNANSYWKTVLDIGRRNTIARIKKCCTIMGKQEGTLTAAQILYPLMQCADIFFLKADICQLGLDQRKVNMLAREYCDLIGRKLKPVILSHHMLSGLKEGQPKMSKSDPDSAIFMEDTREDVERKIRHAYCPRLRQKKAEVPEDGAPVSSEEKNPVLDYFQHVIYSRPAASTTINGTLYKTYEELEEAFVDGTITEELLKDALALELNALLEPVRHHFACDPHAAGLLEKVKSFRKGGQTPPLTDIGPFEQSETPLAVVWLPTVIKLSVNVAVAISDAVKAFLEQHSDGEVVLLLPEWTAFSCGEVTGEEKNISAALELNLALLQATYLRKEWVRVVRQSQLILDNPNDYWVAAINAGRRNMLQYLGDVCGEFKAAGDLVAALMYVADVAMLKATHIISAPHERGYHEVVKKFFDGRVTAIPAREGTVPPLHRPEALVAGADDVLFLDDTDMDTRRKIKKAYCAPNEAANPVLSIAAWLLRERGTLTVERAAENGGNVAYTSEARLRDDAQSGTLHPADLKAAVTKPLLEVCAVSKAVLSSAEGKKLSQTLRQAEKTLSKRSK

[9] = molecular target: T5, Tyrosyl-tRNA synthetase, putative (Trypanosoma cruzi (strain CL Brener)); assay: Trypanosoma cruzi tyrosyl tRNA synthetase (TcYRS) SOP; assay type: functional; design: scale not given: direction of the effect not stated beside the values; details: 30 µM
[10] = molecular target: Chromo domain-containing protein 1 (Saccharomyces cerevisiae (strain ATCC 204508 / S288c) (Baker's yeast)) (UniProt P32657); assay: ScCHD-1 Enzyme Inhibition Assay; assay type: functional; design: scale not given: in the data most compounds retested in dose-response had high values; details: 30 µM
Chain of Chromo domain-containing protein 1 (Saccharomyces cerevisiae (strain ATCC 204508 / S288c) (Baker's yeast)) (P32657 whole entry, the tested form may be a part): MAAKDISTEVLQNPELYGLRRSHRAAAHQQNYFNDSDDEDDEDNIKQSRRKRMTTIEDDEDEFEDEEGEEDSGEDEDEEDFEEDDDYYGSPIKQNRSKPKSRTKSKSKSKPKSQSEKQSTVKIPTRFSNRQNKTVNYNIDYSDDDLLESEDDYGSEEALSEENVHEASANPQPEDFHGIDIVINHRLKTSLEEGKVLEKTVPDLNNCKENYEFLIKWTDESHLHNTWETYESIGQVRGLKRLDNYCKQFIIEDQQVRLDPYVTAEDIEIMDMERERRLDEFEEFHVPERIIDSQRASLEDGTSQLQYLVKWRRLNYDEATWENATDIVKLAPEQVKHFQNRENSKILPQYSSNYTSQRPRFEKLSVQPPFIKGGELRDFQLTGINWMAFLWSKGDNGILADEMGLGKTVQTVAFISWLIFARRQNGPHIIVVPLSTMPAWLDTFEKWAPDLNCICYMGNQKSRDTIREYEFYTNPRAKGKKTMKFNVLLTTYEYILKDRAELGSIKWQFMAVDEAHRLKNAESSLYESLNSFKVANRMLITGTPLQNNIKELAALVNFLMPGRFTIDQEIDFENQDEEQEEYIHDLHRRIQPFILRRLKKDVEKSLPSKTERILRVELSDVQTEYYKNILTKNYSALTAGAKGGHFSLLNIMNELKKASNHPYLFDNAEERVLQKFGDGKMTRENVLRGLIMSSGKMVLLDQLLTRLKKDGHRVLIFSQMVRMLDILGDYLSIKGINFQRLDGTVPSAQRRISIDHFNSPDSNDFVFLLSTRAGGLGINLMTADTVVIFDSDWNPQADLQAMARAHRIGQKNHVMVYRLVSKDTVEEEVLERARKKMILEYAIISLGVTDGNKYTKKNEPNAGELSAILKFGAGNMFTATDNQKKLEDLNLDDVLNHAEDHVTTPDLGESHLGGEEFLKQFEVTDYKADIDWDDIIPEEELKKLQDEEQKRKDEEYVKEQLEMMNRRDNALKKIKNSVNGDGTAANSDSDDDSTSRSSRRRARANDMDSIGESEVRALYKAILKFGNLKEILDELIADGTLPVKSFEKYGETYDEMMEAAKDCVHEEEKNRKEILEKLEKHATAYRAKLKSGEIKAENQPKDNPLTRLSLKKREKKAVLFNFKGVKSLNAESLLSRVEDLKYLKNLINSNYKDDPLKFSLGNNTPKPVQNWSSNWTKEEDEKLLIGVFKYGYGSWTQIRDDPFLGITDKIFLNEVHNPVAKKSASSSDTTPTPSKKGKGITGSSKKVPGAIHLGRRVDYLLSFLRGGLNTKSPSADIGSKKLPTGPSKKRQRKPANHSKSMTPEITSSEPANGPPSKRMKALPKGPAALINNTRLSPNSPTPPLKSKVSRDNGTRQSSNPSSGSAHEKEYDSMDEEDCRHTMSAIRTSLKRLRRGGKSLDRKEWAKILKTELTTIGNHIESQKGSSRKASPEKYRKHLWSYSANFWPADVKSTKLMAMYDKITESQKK

Chain of Protein translocase subunit SecA (Escherichia coli (strain K12)) (P10408 whole entry): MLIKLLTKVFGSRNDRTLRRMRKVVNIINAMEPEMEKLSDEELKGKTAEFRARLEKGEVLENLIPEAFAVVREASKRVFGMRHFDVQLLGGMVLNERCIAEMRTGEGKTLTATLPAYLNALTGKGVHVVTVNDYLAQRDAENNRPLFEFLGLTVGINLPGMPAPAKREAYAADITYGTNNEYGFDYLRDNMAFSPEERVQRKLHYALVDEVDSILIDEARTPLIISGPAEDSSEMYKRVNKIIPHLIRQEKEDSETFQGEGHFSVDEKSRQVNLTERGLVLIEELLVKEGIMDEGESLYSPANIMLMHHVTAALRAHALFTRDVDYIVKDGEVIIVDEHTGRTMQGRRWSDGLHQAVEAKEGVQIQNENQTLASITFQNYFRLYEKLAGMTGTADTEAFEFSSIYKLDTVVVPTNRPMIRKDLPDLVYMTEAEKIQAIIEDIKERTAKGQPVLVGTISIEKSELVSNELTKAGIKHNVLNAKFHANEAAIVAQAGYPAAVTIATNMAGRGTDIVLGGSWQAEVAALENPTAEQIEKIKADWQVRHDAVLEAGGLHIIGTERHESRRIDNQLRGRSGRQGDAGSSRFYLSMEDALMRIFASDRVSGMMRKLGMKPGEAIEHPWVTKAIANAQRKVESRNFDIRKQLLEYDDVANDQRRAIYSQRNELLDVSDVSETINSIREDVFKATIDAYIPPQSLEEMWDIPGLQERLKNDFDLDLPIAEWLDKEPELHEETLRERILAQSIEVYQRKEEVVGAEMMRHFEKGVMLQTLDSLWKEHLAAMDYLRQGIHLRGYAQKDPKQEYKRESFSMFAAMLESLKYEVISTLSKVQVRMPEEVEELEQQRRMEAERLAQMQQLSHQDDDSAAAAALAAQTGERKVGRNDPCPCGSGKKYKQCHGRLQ
Chain of Sialic acid-binding Ig-like lectin 9 (Homo sapiens) (Q9Y336 whole entry): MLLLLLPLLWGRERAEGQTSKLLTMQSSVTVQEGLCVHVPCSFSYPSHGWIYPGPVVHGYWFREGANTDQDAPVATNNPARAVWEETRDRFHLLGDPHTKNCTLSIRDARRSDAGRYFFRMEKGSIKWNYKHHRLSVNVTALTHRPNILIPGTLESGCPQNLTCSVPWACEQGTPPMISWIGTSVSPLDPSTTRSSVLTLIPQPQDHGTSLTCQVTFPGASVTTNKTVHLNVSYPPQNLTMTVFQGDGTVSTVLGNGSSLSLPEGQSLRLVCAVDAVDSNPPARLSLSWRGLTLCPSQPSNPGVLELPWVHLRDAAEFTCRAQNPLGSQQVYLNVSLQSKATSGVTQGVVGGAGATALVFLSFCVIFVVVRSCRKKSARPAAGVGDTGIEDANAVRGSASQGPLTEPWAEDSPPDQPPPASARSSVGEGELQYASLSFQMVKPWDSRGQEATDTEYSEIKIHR

SMILES: O=C(O)CN1CCC(F)(F)C2(CCN(c3ccccc3)C2)C1 (stereo unspecified)
- PXC50 ([1]; BOTTOM 0.682019073, HILLSLOPE 1.183129542, MAX_EFFECT 69.01408451, TOP 100.0): 4.25
- PXC50 ([1]; BOTTOM 1.497780238, HILLSLOPE 1.024260355, MAX_EFFECT 65.37037037, TOP 100.0): 4.23
- PXC50 ([1]; BOTTOM -1.515302198, HILLSLOPE 0.859784414, MAX_EFFECT 63.76811594, TOP 100.0): 4.28
- PXC50 ([1]; BOTTOM -4.436470638, HILLSLOPE 1.966892025, MAX_EFFECT 57.61821366, TOP 100.0): 4.1
- PXC50 ([1]; BOTTOM -10.23367543, HILLSLOPE 2.537985382, MAX_EFFECT 60.54421769, TOP 60.60381795): 4.54

SMILES: CC(C)c1nc(CNC2CCCN(c3cccnn3)C2)no1 (stereo unspecified)
- PXC50 ([1]; BOTTOM -4.804668592, HILLSLOPE 1.43236327, MAX_EFFECT 76.8115942, TOP 100.0): 4.38
- PXC50 ([1]; BOTTOM -10.26857321, HILLSLOPE 1.286287287, MAX_EFFECT 68.70748299, TOP 100.0): 4.3
- PXC50 ([1]; MAX_EFFECT 0.790513834): < 4
- PXC50 ([1]; MAX_EFFECT 4.444444444): < 4
- PXC50 ([1]; MAX_EFFECT 61.12084063): < 4

SMILES: Cc1nc2cc(=O)[nH]n2c(C)c1CC(=O)Nc1ccc2ccccc2n1
- PXC50 ([1]; BOTTOM 1.14070889, HILLSLOPE 1.278083227, MAX_EFFECT 56.52173913, TOP 100.0): 4.1
- PXC50 ([1]; MAX_EFFECT 23.76395534): < 4
- PXC50 ([1]; MAX_EFFECT 26.29558541): < 4
- PXC50 ([1]; MAX_EFFECT 33.33333333): < 4
- PXC50 ([1]; MAX_EFFECT 45.21452145): < 4
- Percent Effect [2]: -3.58%
- Percent Effect [3]: 5.26%
- Percent Effect [4]: -24.7%
- Percent Effect [5]: 6.53%
- Percent Effect (Trypanosoma cruzi): 0.564%
- Percent Effect [6]: -6.51%
- Percent Effect [7]: -1.34%
- Percent Effect (Homo sapiens): -15.5%
- Percent Effect [8]: 16.2%
- Percent Effect [9]: 12.2%
- Percent Effect [10]: -1.37%
